Assay results published in the supplement of paper PMC10849652.
Of roughly 8,800 targets only a part is listed; those with a hit were picked by preference. About 0.5% of all pairs of compound and target were hits. A number with no mark means an inactive call.

What was measured:
Assay in all cases: log2 fold change, soluble protein after heating vs DMSO (PISA); higher = thermal stabilisation; K562 lysate, 10 uM; active = over 0.2 and 3.5 SD of the protein, either way, in both replicates (recomputed)
[1] = compound: NCC(=O)Nc1ccc(-n2nc(C(F)(F)F)cc2-c2ccc3c(ccc4ccccc43)c2)cc1
In short: (§1)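 Values give the log-two fold change in thermal stability against solvent controls, from duplicates. Crude K562 extract at 1 mg/mL protein, made by dounce homogenisation in PBS pH 7.4 with 1 mM MgCl2, was treated with 10 μM compound for 30 min. After 3 min heating across 48°C-58°C, aliquots were pooled, adjusted to 0.5% NP-40 at 4°C and centrifuged at 21,000xg for 90 min. The supernatant was measured by TMTpro 16plex LC-MS/MS with channel sums equalised.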

[2] = compound: O=C(CCCCCCC(=O)Nc1ccccc1)NO [vorinostat]
In short: as §1

[3] = compound: O=C(O)c1ccc2c(c1)nc(Nc1cccc(Cl)c1)c1ccncc12 [silmitasertib]
In short: as §1

[4] = compound: O=C1NC(=O)C(c2cnc3ccccn23)=C1c1cn2c3c(cc(F)cc13)CN(C(=O)N1CCCCC1)CC2
In short: as §1

[5] = compound: c1cn2cc(-c3ccc4cn[nH]c4c3)nc(Nc3ccc(N4CCOCC4)cc3)c2n1 [entospletinib]
In short: as §1

Sequence of UniProt Q6P4F2 (Q6P4F2 whole entry, looked up): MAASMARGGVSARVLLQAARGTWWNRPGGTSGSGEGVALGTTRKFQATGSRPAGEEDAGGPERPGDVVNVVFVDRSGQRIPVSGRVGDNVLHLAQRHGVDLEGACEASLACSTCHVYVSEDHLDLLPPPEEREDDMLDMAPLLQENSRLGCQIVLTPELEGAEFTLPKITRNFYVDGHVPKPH
Sequence of UniProt P23919 (P23919 whole entry, looked up): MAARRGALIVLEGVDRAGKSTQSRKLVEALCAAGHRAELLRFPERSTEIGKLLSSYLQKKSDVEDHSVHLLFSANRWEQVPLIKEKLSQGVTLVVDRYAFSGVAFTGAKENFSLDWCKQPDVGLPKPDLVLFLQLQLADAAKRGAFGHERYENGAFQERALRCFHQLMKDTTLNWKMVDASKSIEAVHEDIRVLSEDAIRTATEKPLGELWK
Sequence of UniProt Q96EK7 (Q96EK7 whole entry, looked up): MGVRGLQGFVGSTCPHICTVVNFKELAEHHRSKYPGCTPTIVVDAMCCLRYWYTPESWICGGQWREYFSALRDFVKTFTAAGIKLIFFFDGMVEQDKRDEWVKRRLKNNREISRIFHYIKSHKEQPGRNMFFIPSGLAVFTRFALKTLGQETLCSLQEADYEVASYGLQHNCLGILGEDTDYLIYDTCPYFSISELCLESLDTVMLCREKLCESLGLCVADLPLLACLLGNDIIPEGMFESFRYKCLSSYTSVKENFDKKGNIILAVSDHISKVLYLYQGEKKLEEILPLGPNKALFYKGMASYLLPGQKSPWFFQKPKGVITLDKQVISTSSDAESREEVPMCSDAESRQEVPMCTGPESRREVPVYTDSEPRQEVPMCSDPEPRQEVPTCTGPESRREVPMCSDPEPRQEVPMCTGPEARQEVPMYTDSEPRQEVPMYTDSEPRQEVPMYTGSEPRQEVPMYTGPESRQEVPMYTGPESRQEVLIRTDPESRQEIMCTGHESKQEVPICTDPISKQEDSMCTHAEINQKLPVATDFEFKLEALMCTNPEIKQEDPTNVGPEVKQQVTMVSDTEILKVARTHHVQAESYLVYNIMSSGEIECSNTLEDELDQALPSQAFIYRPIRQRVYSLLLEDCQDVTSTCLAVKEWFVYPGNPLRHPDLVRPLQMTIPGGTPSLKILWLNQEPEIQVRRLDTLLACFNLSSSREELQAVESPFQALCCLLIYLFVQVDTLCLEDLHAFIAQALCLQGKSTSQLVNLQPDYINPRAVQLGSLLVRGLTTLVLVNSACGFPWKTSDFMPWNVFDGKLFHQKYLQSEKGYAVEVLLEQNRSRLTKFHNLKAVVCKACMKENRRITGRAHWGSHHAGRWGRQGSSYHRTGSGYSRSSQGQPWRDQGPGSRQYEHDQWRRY
Sequence of UniProt P51114 (P51114 whole entry, looked up): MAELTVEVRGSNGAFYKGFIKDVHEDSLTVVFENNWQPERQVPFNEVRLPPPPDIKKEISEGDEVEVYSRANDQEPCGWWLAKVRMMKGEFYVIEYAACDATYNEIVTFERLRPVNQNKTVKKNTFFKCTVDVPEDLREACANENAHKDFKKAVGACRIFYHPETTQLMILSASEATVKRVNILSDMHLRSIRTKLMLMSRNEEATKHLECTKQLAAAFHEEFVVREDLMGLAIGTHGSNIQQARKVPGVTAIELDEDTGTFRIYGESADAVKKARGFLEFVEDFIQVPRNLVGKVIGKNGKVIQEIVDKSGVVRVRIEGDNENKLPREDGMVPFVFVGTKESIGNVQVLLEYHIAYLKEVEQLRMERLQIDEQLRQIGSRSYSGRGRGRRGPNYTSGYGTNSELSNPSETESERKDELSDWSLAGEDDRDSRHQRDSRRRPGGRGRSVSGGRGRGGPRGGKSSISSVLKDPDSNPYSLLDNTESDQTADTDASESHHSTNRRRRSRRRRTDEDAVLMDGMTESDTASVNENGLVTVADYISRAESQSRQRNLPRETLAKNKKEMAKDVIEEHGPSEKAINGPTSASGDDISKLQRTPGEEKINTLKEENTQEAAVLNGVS
Sequence of UniProt Q86YP4 (Q86YP4 whole entry, looked up): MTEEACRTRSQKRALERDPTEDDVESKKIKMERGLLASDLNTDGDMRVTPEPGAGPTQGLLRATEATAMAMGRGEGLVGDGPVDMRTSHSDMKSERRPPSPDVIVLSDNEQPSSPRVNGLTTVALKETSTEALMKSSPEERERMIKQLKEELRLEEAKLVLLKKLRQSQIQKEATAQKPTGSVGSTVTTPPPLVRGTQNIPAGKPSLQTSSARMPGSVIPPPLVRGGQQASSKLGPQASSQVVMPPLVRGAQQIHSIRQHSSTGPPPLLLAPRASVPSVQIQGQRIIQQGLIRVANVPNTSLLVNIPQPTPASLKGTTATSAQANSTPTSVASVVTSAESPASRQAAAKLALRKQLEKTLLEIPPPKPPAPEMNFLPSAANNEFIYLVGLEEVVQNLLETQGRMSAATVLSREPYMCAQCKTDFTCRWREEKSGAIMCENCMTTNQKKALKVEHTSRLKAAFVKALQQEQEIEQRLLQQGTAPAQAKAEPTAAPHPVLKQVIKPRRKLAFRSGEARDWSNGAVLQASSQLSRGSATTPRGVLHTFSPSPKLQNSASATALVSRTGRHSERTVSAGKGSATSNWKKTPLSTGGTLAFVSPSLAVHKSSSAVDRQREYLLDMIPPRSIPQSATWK
Sequence of UniProt Q06547 (Q06547 whole entry, looked up): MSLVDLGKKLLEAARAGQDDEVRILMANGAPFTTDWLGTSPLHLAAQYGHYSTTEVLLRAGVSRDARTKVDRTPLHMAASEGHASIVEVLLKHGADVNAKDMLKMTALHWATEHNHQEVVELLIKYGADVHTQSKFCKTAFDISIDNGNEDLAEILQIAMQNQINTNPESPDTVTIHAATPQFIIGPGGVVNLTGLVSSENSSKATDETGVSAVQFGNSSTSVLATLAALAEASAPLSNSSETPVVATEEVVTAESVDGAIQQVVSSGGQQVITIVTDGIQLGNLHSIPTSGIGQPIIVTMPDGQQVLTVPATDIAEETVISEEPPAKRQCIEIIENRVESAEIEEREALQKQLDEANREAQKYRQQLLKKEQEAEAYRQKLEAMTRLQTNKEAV
Sequence of UniProt P37268 (P37268 whole entry, looked up): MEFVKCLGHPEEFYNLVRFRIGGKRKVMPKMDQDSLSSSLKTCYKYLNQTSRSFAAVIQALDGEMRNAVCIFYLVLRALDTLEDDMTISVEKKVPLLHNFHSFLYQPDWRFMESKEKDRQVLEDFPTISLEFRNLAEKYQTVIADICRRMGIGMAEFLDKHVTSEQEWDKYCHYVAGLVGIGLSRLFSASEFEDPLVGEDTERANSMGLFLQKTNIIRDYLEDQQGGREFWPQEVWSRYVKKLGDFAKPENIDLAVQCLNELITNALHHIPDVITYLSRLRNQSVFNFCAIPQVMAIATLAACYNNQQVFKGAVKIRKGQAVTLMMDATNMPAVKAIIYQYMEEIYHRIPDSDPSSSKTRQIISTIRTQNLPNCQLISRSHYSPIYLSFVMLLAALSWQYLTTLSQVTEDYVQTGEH
Sequence of UniProt Q9NRW4 (Q9NRW4 whole entry, looked up): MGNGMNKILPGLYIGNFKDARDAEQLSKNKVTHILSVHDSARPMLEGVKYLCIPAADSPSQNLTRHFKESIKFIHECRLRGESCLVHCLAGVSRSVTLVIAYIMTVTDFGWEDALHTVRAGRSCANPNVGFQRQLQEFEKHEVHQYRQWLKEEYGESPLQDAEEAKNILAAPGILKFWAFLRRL

Row | Target | log2 fold change [1] | log2 fold change [2] | log2 fold change [3] | log2 fold change [4] | log2 fold change [5]
1 | FDX2 (UniProt Q6P4F2) | -0.03 | 0.195 | -0.069 | -0.066 | 0.042
2 | DUSP22 isoform 2 (UniProt Q9NRW4) | -0.025 | -0.102 | 0.002 | – | –
3 | GABPB1 isoform 3 (UniProt Q06547) | -0.012 | -0.41 (active) | 0.08 | 0.067 | -0.024
4 | DTYMK (UniProt P23919) | -0.022 | -0.294 (active) | 0.071 | -0.023 | 0.061
5 | GAA (UniProt P10253) | -0.038 | -0.176 | -0.092 | -0.056 | 0.068
6 | FXR1 (UniProt P51114) | -0.006 | -0.257 (active) | 0.045 | -0.041 | 0.023
7 | FDFT1 (UniProt P37268) | -0.004 | -0.006 | 0.041 | 0.004 | 0.06
8 | FAM120B (UniProt Q96EK7) | -0.002 | -0.299 (active) | 0.041 | -0.022 | -0.001
9 | GATAD2A isoform 3 (UniProt Q86YP4) | 0.023 | -0.213 (active) | -0.028 | 0.019 | -0.001
